Results reported in PubChem BioAssay (NCATS).
Results filed as inconclusive are left out. Entries that show only a call come without a potency. The source made the active and inactive calls. Calls follow the shape of the dose curve; as a rule, active = well fitted inhibition curve with a large enough effect; inconclusive = small, poorly fitted or top-dose-only effect; inactive = flat fitted curve, though single readings scatter.

What follows are compounds tested against Calcium and integrin-binding protein 1 (Homo sapiens) (UniProt Q99828) (assay: Primary qHTS for Identification of Calcium Integrin Binding Protein 1 (CIB1) Competitor (AID 1508620; as to activity change, negative = inhibition: top concentration of the series differs between compounds)). Settings: CIB1-GST / FITC-alphaIIb peptide fluorescence polarization; series mostly up to 57.7 µM.
Chain of Calcium and integrin-binding protein 1 (Homo sapiens) (Q99828 whole entry, looked up): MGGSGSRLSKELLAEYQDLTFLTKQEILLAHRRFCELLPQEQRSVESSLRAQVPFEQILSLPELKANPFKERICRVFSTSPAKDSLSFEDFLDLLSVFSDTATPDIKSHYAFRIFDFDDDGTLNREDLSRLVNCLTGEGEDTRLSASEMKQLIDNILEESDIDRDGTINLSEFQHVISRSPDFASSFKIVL
How it was run: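 Fluorescence polarization competition: GST-tagged CIB1 (1 uM final) preincubated with compound 15 min at room temperature, then FITC-labelled alphaIIb peptide (100 nM final) added. After 15 min at room temperature, polarization read at Ex 480/Em 540.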
Potency is read from the fitted curve at half-maximal effect.

Structure (SMILES) | Potency | activity change, negative = inhibition
Cn1cc(-c2cnn3c(N)c(Br)c([C@H]4CCCNC4)nc23)cn1 | inactive | 
CN(C)CC(=O)N1CCC(c2ccc(NC(=O)c3ncc(C#N)[nH]3)c(C3=CCCCC3)c2)CC1 | inactive | 
OCc1ccccc1O[C@@H]1O[C@H](CO)[C@H](O)[C@H](O)[C@H]1O | inactive | 
C=CC1=C(C(=O)O)N2C(=O)[C@@H](NC(=O)C(=NO)c3csc(N)n3)[C@H]2SC1 | inactive | 
O=C1NC(=O)[C@@H](c2cn3c4c(cccc24)CCC3)[C@H]1c1c[nH]c2ccccc12 | inactive | 
N#CC(=C(O)c1ccc(Cl)cc1Cl)c1nc2cc(Cl)ccc2c(=O)[nH]1 | inactive | 
COc1cc(OC)cc(-c2ccc3ncc4ccc(=O)n(-c5ccc(N6CCNCC6)c(C(F)(F)F)c5)c4c3c2)c1 | inactive | 
c1ccc(CNc2nc(NCc3ccccc3)c3ccccc3n2)cc1 | inactive | 
CCCc1nc(C(C)(C)O)c(C(=O)O)n1Cc1ccc(-c2ccccc2-c2nn[nH]n2)cc1 | inactive | 
CC(=O)NC(CS)C(=O)O (stereo not drawn) | inactive | 
CCS(=O)(=O)Nc1ccc2[nH]c(O)c(C(=Nc3ccc(CN4CCCCC4)cc3)c3ccccc3)c2c1 | inactive | 
Nc1nc(=O)n([C@H]2C[C@H](O)[C@@H](CO)O2)cc1F | inactive | 
CCC(C(=O)O)C1CCC(C)C(C(C)C(O)C(C)C(=O)C(CC)C2OC3(C=CC(O)[C@@]4(CC[C@](C)(C5CC[C@@](O)(CC)C(C)O5)O4)O3)C(C)CC2C)O1 (stereo partly drawn) | inactive | 
Oc1ccc([C@@H]2Oc3ccc(O)cc3[C@@H]3CCC[C@@H]32)cc1 | inactive | 
COc1cc(C)c(Sc2cnc(NC(=O)c3ccc(CNC(C)C(C)(C)C)cc3)s2)cc1C(=O)N1CCN(C(C)=O)CC1 (stereo not drawn) | inactive | 
CC(=O)[C@]1(O)Cc2c(O)c3c(c(O)c2[C@@H](O[C@H]2C[C@H](N)[C@@H](O)[C@H](C)O2)C1)C(=O)c1ccccc1C3=O | 24.1 µM (active) | 
CC[C@]12C=CCN3CC[C@@]4(c5cc([C@@]6(C(=O)OC)C[C@H]7C[C@@H](C(C)(F)F)CN(Cc8c6[nH]c6ccccc86)C7)c(OC)cc5N(C)[C@H]4[C@@](O)(C(=O)OC)[C@H]1OC(C)=O)[C@@H]32 | inactive | 
CN[C@H]1[C@@H](O)[C@@H]2O[C@@H]3O[C@H](C)CC(=O)[C@]3(O)O[C@@H]2[C@@H](NC)[C@H]1O | inactive | 
C[C@@H](Cc1cc2c(c(C(N)=O)c1)N(CCCO)CC2)NCCOc1ccccc1OCC(F)(F)F | inactive | 

Structure (SMILES) | Potency | activity change, negative = inhibition
Oc1ccc(-c2ccc(-c3cc(Nc4cccc(CNC5CC5)c4)n[nH]3)cc2)c(O)c1 | inactive | 
O=C(C[C@@H]1CC=CCCC(=O)O[C@H](c2ccccc2)CNC1=O)NCc1ccc(Cl)cc1 | inactive | 
CC(C)N(CC[C@H](c1ccccc1)c1cc(CO)ccc1O)C(C)C | inactive | 
O=C(O)C[C@H](O)C[C@H](O)C=Cc1c(C2CC2)nc2ccccc2c1-c1ccc(F)cc1 | inactive | 
N#CNC(=NCCCCCCOc1ccc(Cl)cc1)Nc1ccncc1 | inactive | 
CCOc1cc2ncc(C#N)c(Nc3ccc(OCc4ccccn4)c(Cl)c3)c2cc1NC(=O)C=CCN(C)C | inactive | 
Cc1[nH]c(C=C2C(=O)Nc3ccccc32)c(C)c1CCC(=O)O | inactive | 
CN(CC(=O)N(Cc1ccc(C2CCCCC2)cc1)c1ccc(C(=O)O)c(O)c1)S(=O)(=O)c1c(F)c(F)c(F)c(F)c1F | inactive | 
Cn1cc(C=CC(=O)c2cccc(F)c2)cc1C=CC(=O)NO | inactive | 
CCCCCCCCc1ccc(CCC(N)(CO)CO)cc1 | inactive | 
C[C@H]1C[C@H]2[C@@H]3CCC4=CC(=O)C=C[C@]4(C)[C@@H]3C(=O)C[C@]2(C)[C@@]1(O)C(=O)CO | inactive | 
Cc1cncc2cccc(S(=O)(=O)N3CCCN(C(=O)CN)C[C@@H]3C)c12 | inactive | 
CCC(C=C[C@@H]1OC(=O)C=C[C@H]1C)=C[C@H](C)CC=CC(C)=C[C@@H](C)C(=O)[C@@H](C)[C@H](O)[C@@H](C)CC(C)=CC(=O)O |  | 3.68% [at 2.24 µM] (inactive)
CCOC(=O)[C@@H](N)Cc1ccc(-c2cc(O[C@H](c3ccc(Cl)cc3-n3ccc(C)n3)C(F)(F)F)nc(N)n2)cc1 | inactive | 
CC(C)(O)[C@H]1CC[C@@](C)([C@H]2[C@@H](O)C[C@@]3(C)[C@@H]4C[C@H](O[C@@H]5O[C@H](CO)[C@@H](O)[C@H](O)[C@@H]5O)[C@H]5C(C)(C)[C@@H](O[C@@H]6OC[C@@H](O)[C@H](O)[C@@H]6O)CC[C@@]56C[C@@]46CC[C@]23C)O1 | inactive | 
C=Cc1c(C)c2cc3nc(cc4[nH]c(cc5nc(cc1[nH]2)C(C)=C5CCC(=O)O)c(CCC(=O)OC)c4C)[C@@]1(C)C3=CC=C(C(=O)OC)[C@H]1C(=O)OC | inactive | 
Cc1onc(-c2ccccc2)c1C(=O)N[C@@H]1C(=O)N2[C@@H](C(=O)O)C(C)(C)S[C@@H]12 | inactive | 
Cn1cc(C[C@@H](N)C(=O)O)c2ccccc21 | inactive | 
CCNC(=O)Nc1ccc(-c2nc3c(c(N4CCOC[C@H]4C)n2)CCN(C2COC2)C3)cc1 | inactive | 
